Screening data as filed in PubChem BioAssay.
Shown are actives, neighbours in structure and some others; about 1.3% of the full set was active somewhere.
gsp antagonist = gsp mutant antagonism | gsp-mutant cells, cAMP HTRF, 30 min | Potency, µM (highest dose often 76.9 µM), hits mostly inhibitors | actives 0.4% (n = 340,000); calls by dose curve; cell line not stated here;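 also: intracellular cAMP measured with PDE inhibitor Ro 20-1724 present during compound exposure; nearly all actives have a fitted effect of over 65% in size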
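HTRF cAMP measurement after 30 min RT detection following 30 min, 37C compound treatment alongside […] (added as 300 uM solution) in G418-selected cells seeded at 2000/well and grown 16–24 h.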
gsp agonist = activates gsp, the McCune-Albright syndrome mutation | gsp mutant cells, cAMP HTRF, 30 min | Potency, µM (series often up to 76.9 µM), actives largely listed as activators | actives 0.13% (n = 340,000) | AID 624287; active = well fitted activation curve with a large enough effect; inconclusive = small, poorly fitted or top-dose-only effect, or another doubt; inactive = no such curve, though single readings can be large or run the other way; cell line not stated here;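 also: phosphodiesterase inhibitor Ro 20-1724 added with compounds to block cAMP breakdown; nearly all actives have a fitted effect of over 60% in size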
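Cells stably selected in G418 were plated at 2000/well, grown 16-24 hr, then given compounds in DMSO with the PDE inhibitor […] (300 uM solution added) for 30 min at 37C; cAMP was read by HTRF.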
pAkt inh = inhibitors of Akt phosphorylation | activity change, % for hits at 50 µM | Neuro2A IGF-stimulated pAkt S473 HTRF, 20 min; active compounds read low | actives 0.32% (n = 360,000) | AID 651550; in the data active = activity change below about -80%; inconclusive = mostly about -51% to -80%
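Neuro2A cells in DMEM with 0.5% FBS, overnight at 37 deg C, given compound at single 50 µM final, then IGF (6 nM final) for 20 min at 37 deg C. Lysed; phospho-Akt Ser473 by HTRF after 24 h, 665/615 ratio.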
RXFP1 agonist = agonists of human relaxin receptor RXFP1; HEK293T-RXFP1 cAMP TR-FRET, 30 min; response scale: percent of porcine relaxin response, buffer zero; actives 0.3% (n = 370,000); AID 2676; Potency, µM (highest dose often 57.5 µM), hits mostly activators; active = well fitted activation curve with a large enough effect; inconclusive = small, poorly fitted or top-dose-only effect; also: nearly all actives have a fitted effect of over 60% in size
Target sequence (Q9HBX9 whole entry, looked up): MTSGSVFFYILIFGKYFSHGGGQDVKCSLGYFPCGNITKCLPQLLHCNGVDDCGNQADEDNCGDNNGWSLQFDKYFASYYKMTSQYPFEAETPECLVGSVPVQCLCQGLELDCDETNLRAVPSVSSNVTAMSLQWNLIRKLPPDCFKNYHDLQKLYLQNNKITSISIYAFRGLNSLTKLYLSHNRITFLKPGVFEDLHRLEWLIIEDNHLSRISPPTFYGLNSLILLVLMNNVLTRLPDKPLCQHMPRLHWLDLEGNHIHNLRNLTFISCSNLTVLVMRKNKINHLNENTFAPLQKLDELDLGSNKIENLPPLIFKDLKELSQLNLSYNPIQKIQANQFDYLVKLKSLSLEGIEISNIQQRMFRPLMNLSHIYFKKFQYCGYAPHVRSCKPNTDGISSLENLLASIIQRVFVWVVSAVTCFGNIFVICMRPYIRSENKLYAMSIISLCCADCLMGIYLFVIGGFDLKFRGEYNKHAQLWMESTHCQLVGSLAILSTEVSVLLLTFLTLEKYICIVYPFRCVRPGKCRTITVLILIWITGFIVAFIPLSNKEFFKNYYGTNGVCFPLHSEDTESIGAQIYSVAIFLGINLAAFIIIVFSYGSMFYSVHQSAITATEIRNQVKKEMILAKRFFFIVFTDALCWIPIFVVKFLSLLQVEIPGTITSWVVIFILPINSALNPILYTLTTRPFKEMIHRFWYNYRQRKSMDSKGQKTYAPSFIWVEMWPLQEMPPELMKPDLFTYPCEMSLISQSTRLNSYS
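HEK293 cells stably expressing RXFP1, treated 30 min at 37C with compounds plus PDE4 inhibitor Ro 20174; cAMP measured by HTRF TR-FRET. Normalized to buffer and 29 nM porcine relaxin; EC50 by Hill fit.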
RXFP1 antag = blocks the human relaxin receptor RXFP1 | Q9HBX9 | HEK293-RXFP1, relaxin-stimulated cAMP HTRF, 30 min; active compounds read low | activity change, negative = inhibition, % at 57.5 µM | actives 0.59% (n = 350,000) | AID 1259400;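 active = activity change of -60% or lower, but not beyond a set lower limit; inconclusive = change between -60% and -40%, or beyond the set limit; inactive = change above -40%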
Of the large screens only hits and unclear results are named; the others gave an inactive call.

CS(=O)(=O)c1ncc(Cl)c(C(=O)Nc2ccc(OC(F)F)cc2)n1	RXFP1 antag -82
O=C(C(Br)=Cc1ccccc1)c1ccccc1	RXFP1 antag -91.3 (no result: RXFP1 agonist)
COc1ccc(CCNC(=O)c2cc(S(=O)(=O)N3CCC4(CC3)OCCO4)ccc2F)cc1OC	gsp antagonist 11µM, gsp agonist inconclusive
Cc1sc2ncnc(N3CCC(C(=O)NNC(=O)COc4ccccc4Cl)CC3)c2c1C	gsp antagonist inconclusive, RXFP1 antag inconclusive
CCOC(=O)C1CCN(C(=O)c2cc3c(ccc4ccccc43)o2)CC1	none
Cn1c2ccccc2c2cc(/C=N/NC(=O)c3cc(O)cc(O)c3)ccc21	none
CC(=O)Nc1ccc(NC(=O)C2(c3cccs3)CCOCC2)cc1	none (no result: gsp antagonist, gsp agonist, pAkt inh)
CC(C)(C)c1cc(=O)[nH]c(SCc2ccccc2Cl)n1	RXFP1 antag -74
CN(C)CCCNC(=S)N(Cc1cccs1)Cc1cc2cc3c(cc2[nH]c1=O)OCCO3	gsp agonist inconclusive, RXFP1 antag -63
Cc1cn([C@@H]2O[C@H](CO)[C@@H](O)[C@H]2F)c(=O)[nH]c1=O	none (no result: gsp antagonist, gsp agonist, pAkt inh, RXFP1 agonist)
CC1CCN(S(=O)(=O)c2ccc(NC(=O)CNC3CCCCC3)cc2)CC1	gsp agonist inconclusive, RXFP1 antag -104
CC1(C)S[C@@H]2[C@H](NC(=O)Cc3ccccc3)C(=O)N2[C@H]1C(=O)O (tested in a mixture with another compound)	none (no result: gsp antagonist, gsp agonist, pAkt inh, RXFP1 agonist)
CC(C)N1CCc2c(sc(NC(=O)c3ccc(C(=O)c4ccccc4)cc3)c2C(N)=O)C1	none
COc1ccc(OC)c(NC(=O)c2cn3c4c(ccc(Cl)c4c2=O)OC(C)C3)c1 (stereo not given)	RXFP1 agonist inconclusive (no result: gsp antagonist, gsp agonist, pAkt inh)
Cc1ccc(CNC(=O)Cn2cc(S(=O)(=O)Cc3ccccc3F)c3ccccc32)cc1	none (no result: gsp antagonist, gsp agonist, pAkt inh)
Cc1c(C(=O)N2CCCCC2C)sc2ncnc(N3CCc4ccccc4C3)c12 (stereo not given)	gsp antagonist 11µM, RXFP1 antag inconclusive
O=C(CCCn1c(=S)[nH]c2cc3c(cc2c1=O)OCO3)N1CCN(c2ccc(Cl)cc2)CC1	RXFP1 antag -115.8 (no result: pAkt inh)
COc1cc(/C=C2\SC(=S)NC2=O)ccc1OS(=O)(=O)c1ccccc1	none (no result: gsp antagonist, gsp agonist, pAkt inh, RXFP1 antag)
Cc1ccc(-c2cc(C(=O)N(Cc3ccc(C(C)(C)C)cc3)Cc3ccco3)no2)cc1	none (no result: gsp antagonist, gsp agonist, pAkt inh, RXFP1 antag)
COc1ccc(C(=O)N2CC(=O)Nc3ccc(C)cc3C2c2ccc(F)cc2)c(OC)c1 (stereo not given)	none (no result: gsp antagonist, gsp agonist, pAkt inh)
CSc1nccn1CC(=O)Nc1ccc(F)cc1	pAkt inh -114%
CCN(CC)S(=O)(=O)c1cc([N+](=O)[O-])ccc1NNC(=O)Nc1ccc(F)cc1	gsp antagonist 50.1µM (no result: pAkt inh)
O=[N+]([O-])/C=C\c1ccc(N2CCCC2)c(F)c1	RXFP1 antag -68
CC1CCCC(NCC(O)COC(c2ccc(F)cc2)c2ccc(F)cc2)C1C (stereo not given)	RXFP1 antag -69
COc1ccc(OC)c(S(=O)(=O)N2CCC(n3c(C)nc4cccnc43)CC2)c1	none (no result: gsp antagonist, gsp agonist, pAkt inh)
CCc1ccc(-n2nc(C)c3c(C)cc(=O)n(CC(=O)Nc4ccc(C(C)=O)cc4)c32)cc1	none (no result: gsp antagonist, gsp agonist, pAkt inh, RXFP1 antag)
COc1ccc(C)cc1NC(=O)c1nnn(-c2c(C)cccc2C)c1C	none (no result: gsp antagonist, gsp agonist, pAkt inh)
Cn1c2ccccc2c2nnc(SCC(=O)Nc3cccc(C(=O)O)c3)nc21	gsp agonist 14µM, RXFP1 agonist 16µM
COc1cc(C(=O)n2nc(-c3ccco3)nc2NCc2ccc(Cl)cc2)cc(OC)c1OC	none (no result: gsp antagonist, gsp agonist, pAkt inh)
Cc1ccccc1S(=O)Cc1ccc(C(=O)N2CCN(c3cccc(C)c3C)CC2)o1 (stereo not given)	RXFP1 antag -98 (no result: gsp antagonist, gsp agonist, pAkt inh)
CC(C)CC(=O)NC(=S)Nc1ccccc1F	none
COC(=O)[C@H](CC(C)C)NC(=O)c1cc2c(cn1)[nH]c1ccccc12	gsp antagonist 7.9µM, gsp agonist inconclusive
Cc1cccc(N2CCN(C(=O)c3cc4c(=O)[nH]c5ccc(C)cc5c4s3)CC2C)c1 (stereo not given)	none (no result: gsp antagonist, gsp agonist, pAkt inh, RXFP1 antag)
COc1ccc(S(=O)(=O)N(C)CC(=O)NC2CCCC2)cc1Cl	pAkt inh -110%
COc1ccc(-c2c(C(C)=O)c(C)nc3sc4c(c23)NC(c2ccccc2)NC4=O)cc1 (stereo not given)	pAkt inh -85%
Cc1cccc(N(C)C(=S)Oc2ccc3ccccc3c2)c1	RXFP1 antag -71 (no result: gsp agonist)
CS(=O)(=O)Nc1ccc(C2=NN(C(=O)c3ccccc3)C(c3cccs3)C2)cc1 (stereo not given)	gsp antagonist inconclusive, gsp agonist inconclusive
COc1cc(-c2ccc3oc(-c4ccsc4)cc(=O)c3c2)cc(OC)c1OC	gsp antagonist inconclusive (no result: RXFP1 agonist, RXFP1 antag)
CCOC(=O)C1=C(C)N=c2s/c(=C/c3ccc(OCC(=O)O)c(OC)c3)c(=O)n2C1c1ccc(Cl)cc1 (stereo not given)	gsp antagonist 35µM (no result: RXFP1 agonist)
Cn1nc(C(F)(F)F)c(-c2ccc(Br)cc2)c1NC(=O)Nc1ccc(F)cc1F	RXFP1 antag -61
Cc1sc2ncn(CC(=O)Nc3ccc(C(C)C)cc3)c(=O)c2c1S(=O)(=O)N1CCN(c2ncccn2)CC1	RXFP1 agonist 25.1µM (no result: gsp antagonist, gsp agonist, pAkt inh, RXFP1 antag)
CC(C)/C(C=O)=C(/NC1CCCCC1)c1ccccc1	RXFP1 antag -63 (no result: RXFP1 agonist)
O=c1[nH]c(=S)[nH]cc1Oc1ccc(Cl)cc1Cl	gsp agonist 6.3µM, RXFP1 agonist inconclusive
Cc1ccc(Cl)cc1N1CCN(CCCNC(=O)C2COc3ccccc3C2)CC1 (stereo not given)	none (no result: gsp antagonist, gsp agonist, pAkt inh)
CCc1[nH]nc2c1C(Cc1ccccc1)C(C#N)=C(N)O2 (stereo not given)	none
Cc1c(C(=O)N(C)Cc2ccccc2)sc2nc(-c3ccc(F)cc3)cn12	RXFP1 antag -68 (no result: gsp antagonist, gsp agonist, pAkt inh)
O=C(O)CCSCC(=O)Nc1c(C(=O)C2CC2)oc2ccccc12	gsp agonist inconclusive, pAkt inh -100%
COc1ccc(C2C(C(=O)c3ccco3)=C(O)C(=O)N2c2nnc(C)s2)cc1 (stereo not given)	RXFP1 agonist inconclusive
CCOc1ccc(/C(O)=C2/C(=O)C(=O)N(c3ccccn3)C2c2ccc(F)cc2)c(C)c1 (stereo not given)	gsp agonist 16µM
CC1CCCC(C)N1S(=O)(=O)c1ccc(NC(=O)CNC2CCCC2)cc1 (stereo not given)	none
O=C(CCNS(=O)(=O)c1ccc2c(c1)CCN2C(=O)C1CC1)N1CCN(c2ccc(F)cc2)CC1	none (no result: gsp antagonist, gsp agonist, pAkt inh, RXFP1 antag)
COc1ccc(S(=O)(=O)NC2CCCCC2)cc1C	none
COc1cccc(-c2nc(CS(=O)CC(=O)N3CCN(c4cccc(C(F)(F)F)c4)CC3)c(C)o2)c1 (stereo not given)	none (no result: gsp antagonist, gsp agonist, pAkt inh)
CC(C)(C)c1cc(=O)[nH]c(SCc2ccccc2)n1	none
CN(C)c1ccc(/C=C/c2ccc3ccccc3[n+]2C)cc1	gsp antagonist inconclusive, RXFP1 antag -92
Cc1cc2cc(CN3C(=O)c4ccccc4C3=O)ccc2n1C	gsp agonist 32µM
CCc1ccccc1NC(=O)N1CC(CC)Oc2ccc(Cl)cc21 (stereo not given)	none (no result: gsp antagonist, gsp agonist, pAkt inh)
COc1ccc(N2CCN(C(=O)CSc3nnc4c(C)cc5ccc(C)c(C)c5n34)CC2)cc1	pAkt inh -119%
O=[N+]([O-])c1ccc(-c2cn3c(n2)CCC3)cc1	gsp agonist 14µM, RXFP1 agonist inconclusive
COc1ccc(NC(=O)c2nnn(CC(=O)Nc3ccccc3OC)c2N)c(OC)c1	RXFP1 antag -102
